From PubChem BioAssay AID720518 (National Center for Advancing Translational Sciences (NCATS), 2013)
Results filed as inconclusive are left out. Entries that show only a call come without a potency. The source made the active and inactive calls. Calls follow the shape of the full dose curve.

test: qHTS for Inhibitors of Cell Surface uPA Generation: Wild-type Protective Antigen (WT-PrAg) Counterscreen for Cherry-picked Compounds; details: cells, WT protective antigen toxicity counterscreen; series mostly up to 115 µM

Row | Compound | Potency
1 | O=C(NC[C@H]1CCCO1)c1cccc2c1C(=O)c1ccc(-c3ccc(F)cc3OCc3ccccc3)cc1S2(=O)=O | inactive
2 | CC(C)N1CCc2c(sc(NC(=O)Cc3ccccc3)c2C(N)=O)C1 | inactive
3 | COc1ccc(C)cc1NC(=O)NNC(=O)C1CCC(C(C)(C)C)CC1 (stereo not given) | inactive
4 | CC(NC(=O)C1CCC(C(=O)NC(C)c2ccccc2)CC1)c1ccccc1 (stereo not given) | inactive
5 | COc1ccccc1C(=O)NCCC(=O)NCC(c1ccc(F)cc1)N1CCOCC1 (stereo not given) | inactive
6 | COC(=O)CCNS(=O)(=O)c1ccc2nsnc2c1 | inactive
7 | CCN(CC(=O)Nc1c(F)cccc1F)C(=O)c1ccc(-c2ccc(C(C)=O)cc2)o1 | inactive
8 | COC(=O)c1ccc(N2CCN(c3ccccc3)CC2)c(NC(=O)C2CC2)c1 | inactive
9 | O=C(O)c1ccccc1/C=N/NC(=S)NC1CCCCC1 | inactive
10 | Cc1ccc(S(=O)(=O)NCC(=O)OC(C)C(=O)NCc2ccc3c(c2)OCO3)cc1 (stereo not given) | inactive
11 | CC(C)CCN1C(=O)c2ccc(-c3nc4ccccc4c(=O)o3)cc2C1=O | inactive
12 | Cc1cc(SCc2ccc(Cl)cc2)nc(=O)[nH]1 | inactive
13 | CCc1nccn1CCC(=O)N1CCc2c([nH]c3ccccc23)C1CC(C)C (stereo not given) | inactive
14 | CCOc1ccc(NC(=S)N2CCC(c3ccc(C)cc3)C2)cc1 (stereo not given) | inactive
15 | CCO[C@H]1OC(C(=O)N2CCCCCCC2)=C[C@@H](c2ccc(C(F)(F)F)cc2)[C@@H]1CCCO | inactive
16 | CC(C)Cn1cnc2c(N)nc3ccccc3c21 | inactive
17 | CC(C)OC(=O)Nc1ccc(-c2ccc(NC(=O)OC(C)C)cc2Cl)c(Cl)c1 | inactive
18 | COc1cccc(C(=O)NCC(c2ccco2)N2CCc3ccccc3C2)c1 (stereo not given) | inactive
19 | C=CCn1c(C)cc(C(=O)COC(=O)/C=C/c2cccc(OC)c2)c1C | inactive
20 | COc1ccc(NC(=O)c2cccnc2N2CCOCC2)cc1 | inactive

Row | Compound | Potency
21 | O=C(C[C@@H]1C/C=C\C[C@H](Cc2ccc(F)cc2)C(=O)OC[C@H]2CCCN2C1=O)N[C@H](CO)Cc1ccccc1 | inactive
22 | CC(OC(=O)c1cccc(-n2cnnn2)c1)C(=O)Nc1ccc(F)c(F)c1F (stereo not given) | inactive
23 | O=C(COC(=O)/C=C/c1cccc(F)c1)Nc1ccccc1 | inactive
24 | Cc1ccccc1OCCC(=O)NNC(=O)c1ccccc1F | inactive
25 | Cc1ccnc(NS(=O)(=O)c2ccc(NC(=O)C3C4C=CC(C4)C3C(=O)O)cc2)n1 (stereo not given) | inactive
26 | COc1ccccc1NC(=O)Cn1nnc(-c2ccccc2NC(=O)c2cc3ccccc3oc2=O)n1 | inactive
27 | N#CCC(=O)N/N=C/c1ccc(OCC(=O)Nc2ccc(F)cc2)cc1 | inactive
28 | COc1ccc(C(c2sc3nc(C)nn3c2O)N2CCC(C(N)=O)CC2)cc1OC (stereo not given) | inactive
29 | CC(CCc1ccccc1)NC(=O)c1ccc(NC(=O)c2cccc(Br)c2)cc1 (stereo not given) | inactive
30 | CC1CN(C(=O)CCC(=O)NCc2ccccc2)c2ccccc2S1 (stereo not given) | inactive
31 | COc1cccc(NC(=S)NCc2ccc3c(c2)cc(C)n3C)c1 | inactive
32 | CNC(=S)N1C2CCCC1CC(NC(=O)c1ccc(F)cc1)C2 (stereo not given) | inactive
33 | Cc1ccc(NC(=O)CCCn2c(=S)[nH]c3ccsc3c2=O)cc1C | inactive
34 | CCc1ccc(NCc2nc(-c3ccccc3)no2)cc1 | inactive
35 | Cc1ccc(C)c(S(=O)(=O)Nc2ccccc2C(=O)Nc2cc(C)on2)c1 | inactive
36 | C[C@H](CO)N1C[C@H](C)[C@H](CN(C)S(=O)(=O)c2cn(C)cn2)Oc2ccc(NC(=O)Nc3ccc(C(F)(F)F)cc3)cc2CC1=O | inactive
37 | COC(=O)C1C(=O)c2c([nH]c(C(=O)OC3CCCCC3)c2C)CC1C (stereo not given) | inactive
38 | Cn1c(=O)n(CC(=O)O)c(=O)c2c1nc1n2CCCN1CCc1ccccc1 | inactive
39 | CC(=O)c1cnc2nc(SCc3cccc(C)c3)nn2c1C | inactive
40 | Cc1cccc(CCNC(=O)Cc2ccc(NC3=NC4CS(=O)(=O)CC4S3)cc2)c1 (stereo not given) | inactive
